Bioassay records (PubChem BioAssay)
Rab9 prom act: Rab9 promoter activation; Huh7 Rab9 promoter-luciferase reporter, luminescence, 24 h; Potency, µM (titrated, usually from 9.22 µM), for inactives: at the top dose activation, negative = inhibition, usual class: activators; actives 2.8% (n = 320,000); AID 485297; note: % of control where 0% means no effect; nearly all actives have a fitted effect of over 60% in size
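Huh7 reporter line, Rab9 promoter upstream of luciferase. Compound exposure 24 h at 37 °C in reduced-serum medium with 10% FBS. Read-out: luminescence.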
ELG1 DNA repair: blocks ELG1-dependent DNA repair in HEK293T cells | HEK293T ELG1-luciferase reporter, luminescence, 16 h; DNA damage induced by 5-fluorouridine | Potency, µM (titrated, usually from 46.1 µM), inactives show at the highest dose activity change, negative = inhibition, usual class: inhibitors | actives 2.3% (n = 330,000); note: % is set by controls: 0 for no effect and ±100 for the full control effect; nearly all actives have a fitted effect of over 55% in size
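5-Fluorouridine DNA damage + compound/DMSO, 2,000 cells/well, 16 h, 37 °C/5% CO2. ONE-Glo, 30 min RT, luminescence. Readout = decrease in reporter signal.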
SMN2 splice up: enhancers of SMN2 splice variant expression; HEK293 SMN2-luciferase splicing reporter, luminescence, 30-36 h; actives 2.8% (n = 210,000); Potency, µM (series often up to 46.1 µM), without a hit: at the top dose activity change, positive = activation, hits mostly activators; AID 1458; note: % of control where 0% means no effect; nearly all actives have a fitted effect of over 55% in size
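HEK293 cells carry an SMN2 […]–luciferase reporter in which exon 7 inclusion puts luciferase in frame. Cells were plated 10-12 h before compound addition, then incubated 30-36 h at 37C. ONE-Glo luminescence was read; sodium butyrate at 4.5 mM final served as control.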
FLuc modulator: inhibits or activates purified firefly luciferase, miR-21 counter-screen | P08659 | purified FLuc, Km substrates, luminescence inhibition | Potency, µM (doses to about 57.5 µM), for inactives: at the top dose activity change, negative = inhibition, actives largely listed as inhibitors | actives 6.9% (n = 360,000) | AID 588342;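 note: plate controls were vehicle for no effect and reference inhibitor for full effect; nearly all actives have a fitted effect of over 55% in size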
Target sequence (P08659 whole entry, looked up): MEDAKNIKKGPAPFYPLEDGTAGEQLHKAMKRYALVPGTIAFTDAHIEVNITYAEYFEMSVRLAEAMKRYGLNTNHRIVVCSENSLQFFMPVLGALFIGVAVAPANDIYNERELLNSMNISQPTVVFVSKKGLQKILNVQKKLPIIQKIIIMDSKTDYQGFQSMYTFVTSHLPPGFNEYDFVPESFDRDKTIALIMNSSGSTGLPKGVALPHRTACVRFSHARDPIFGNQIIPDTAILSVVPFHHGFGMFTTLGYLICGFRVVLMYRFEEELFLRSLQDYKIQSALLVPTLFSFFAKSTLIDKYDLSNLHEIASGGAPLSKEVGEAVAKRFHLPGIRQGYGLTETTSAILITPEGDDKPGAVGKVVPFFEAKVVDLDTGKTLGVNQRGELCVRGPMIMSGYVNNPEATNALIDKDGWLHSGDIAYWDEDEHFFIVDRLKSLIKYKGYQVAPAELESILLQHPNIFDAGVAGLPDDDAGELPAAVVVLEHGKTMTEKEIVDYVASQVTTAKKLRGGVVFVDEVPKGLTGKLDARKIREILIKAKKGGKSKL
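Purified P. pyralis luciferase, 10 nM final, with Km-level 10 uM D-luciferin and 10 uM ATP in 50 mM Tris acetate pH 7.5, 10 mM Mg acetate, 0.01% Tween-20, 0.05% BSA; 6-point qHTS titration about 60 µM downward; luminescence read.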
ELG1 genotox: genotoxicity induction in ELG1-luciferase HEK293T cells | HEK293T ELG1-luciferase reporter, luminescence, 16 h | Potency, µM (doses to about 46 µM), for the others: top-dose activity change, positive = activation, actives largely listed as activators | actives 1.3% (n = 330,000) | AID 504466; note: % of control where 0% means no effect; nearly all actives have a fitted effect of over 60% in size
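Screening used a luciferase reporter fused to human ELG1 in HEK293T cells. Luminescence was read on a CCD plate imager after 16 hr exposure and 30 min ONE-Glo incubation.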
NPC1 promoter act: activators of NPC1 promoter; Huh7 NPC1 promoter luciferase reporter, 24 h; Potency, µM (doses to about 9.22 µM), without a hit: at the highest dose activation, usual class: activators; actives 2.4% (n = 320,000); note: % of control where 0% means no effect; nearly all actives have a fitted effect of over 60% in size
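Readout is luciferase luminescence, reflecting NPC1 promoter activation in stably transfected Huh7 cells after 24 h compound exposure at 37 °C in reduced-serum medium with 10% FBS.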
The depositor's hits bear a star; ? = inconclusive; nt = not tested or not shown; [ ] = remark or other dose. This is a sample that favours compounds with a hit; in the whole collection about 9.4% have one here. Calls come from the whole dose curve; as a rule, active = well fitted curve in the direction sought with a large enough effect; inconclusive = small, poorly fitted or top-dose-only effect, or another doubt; inactive = no such curve, though single readings can be large; an effect the other way counts as inactive or inconclusive. Potency is the fitted concentration of half-maximal effect.

SMILES	Rab9 prom act	ELG1 DNA repair	SMN2 splice up	FLuc modulator	ELG1 genotox	NPC1 promoter act
N#CCCn1cc(/C=N/O)c(-c2ccc(F)cc2)n1	-5.1%	-6.4%	8.6%	-0.6%	-8.1%	-2.2%
C(=C\c1ccccc1)/C=N/Nc1nc2ccccc2s1	1.26µM*	?	14.1µM*	2.39µM*	?	1.58µM*
Cc1ccc(NC(=S)Nc2ccc3cn[nH]c3c2)cc1	-2.9%	27.0%	16.8%	?	-2.0%	0.0%
O=[N+]([O-])c1cc(Oc2cccnc2)cc([N+](=O)[O-])c1	-4.8%	17.1%	-1.7%	0.4%	0.0%	13.4%
CCCCn1c(N)c(N(CC(C)C)C(=O)c2ccc(-c3ccc(Cl)cc3)o2)c(=O)[nH]c1=O	-1.7%	14.6µM*	nt	0.5%	-8.2%	-1.0%
O=C(Nc1ccc(-c2nc3ccccc3[nH]2)cc1)c1ccco1	2.24µM*	?	6.31µM*	4.26µM*	1.84µM*	0.708µM*
Cc1c(C(=O)N(C)CCC#N)oc2ccc(S(=O)(=O)N3CC(C)CC(C)C3)cc12 (stereo not drawn)	-5.5%	7.3µM*	nt	-1.1%	-7.6%	-1.2%
O=C(N/N=C/c1ccc(Br)s1)c1ccccn1	1.41µM*	?	3.55µM*	4.78µM*	9.2µM*	2.82µM*
COc1ccc(NC(=O)c2cc3c(s2)-c2c(C)cccc2OC3)cc1Cl	nt	nt	0.0%	-2.5%	nt	nt
Cc1cccc(NC(=O)c2ccc(Cn3nc(N4CCN(c5ccccc5)CC4)ccc3=O)o2)c1C	nt	nt	nt	-8.9%	nt	nt
Cc1cc(C)c(O)c(-c2cc(C(=O)Nc3ccc(S(=O)(=O)N4CCOCC4)cc3)[nH]n2)c1	-6.8%	20.6µM*	-24.0%	-7.4%	-42.7%	-3.6%
CO[Si](CCCNCCC[Si](OC)(OC)OC)(OC)OC	nt	nt	-4.4%	nt	nt	nt
CCn1c(SCC(=O)Nc2nc3ccc(OC)cc3s2)nc2c1c(=O)n(C)c(=O)n2C	-1.9%	13µM*	-13.6%	?	0.0%	-1.2%
Cc1cc[n+](-c2ccccc2)c2ccccc12	-20.8%	10.3µM*	-70.9%	5.9%	-4.0%	-26.0%
O=C(O)c1cccc(NC(=S)N/N=C/c2ccccc2OCc2ccc(Br)cc2)c1	18.1%	?	?	23.9µM*	16.3%	26.7%
Cc1nnc(NC(=O)Nc2cccc(Cl)c2)s1	?	-6.0%	27.8%	?	-19.2%	?
Cc1cccnc1NC(=O)c1ccc2c(c1)NC(=O)C(C)S2 (stereo not drawn)	1.6%	?	nt	16.9µM*	?	8.9%
COc1ccc(-c2nc3ccccc3o2)cc1NC(=O)c1ccc(N2CCC(C)CC2)c([N+](=O)[O-])c1	nt	nt	21.5%	?	nt	nt
CC(C)(C)OC(=O)C[C@H]1C/C=C\C[C@@H](CC(=O)N(CCO)Cc2ccccc2)C(=O)N2CCC[C@@H]2COC1=O	nt	?	nt	nt	-2.7%	nt
O=C(CC1(O)C(=O)N(CCc2ccccc2)c2ccc(Br)cc21)c1ccccc1O (stereo not drawn)	nt	nt	-14.0%	-13.2%	nt	nt
COc1ccc(-c2nc3ccc([N+](=O)[O-])cc3o2)cc1	1.12µM*	?	11.2µM*	0.757µM*	6.51µM*	1.58µM*
COc1ccc(CNCCC(c2ccc3c(c2)OCO3)c2ccccc2OC)cc1 (stereo not drawn)	nt	nt	-22.9%	-2.3%	nt	nt
O=C1c2ccccc2S(=O)(=O)N1CC1CC(c2ccccc2Cl)=NO1 (stereo not drawn)	3.16µM*	?	3.98µM*	2.69µM*	11.6µM*	3.16µM*
O=C(Cc1ccc(F)cc1)Nc1nc(-c2ccc(F)c(F)c2)cs1	8.3%	-1.6%	nt	?	-6.4%	-2.7%
O=C(CN1CCN(c2ccc(O)cc2)CC1)Nc1ccc(SC(F)F)cc1	-20.1%	9.2µM*	-6.3%[1.84 µM]	2.5%	15.1%	-18.2%
SMILES	Rab9 prom act	ELG1 DNA repair	SMN2 splice up	FLuc modulator	ELG1 genotox	NPC1 promoter act
Cc1ccc2[nH]c3c(NCCN4CCOCC4)ncnc3c2c1	6.9%	?	-31.6%	?	28.9%	13.8%
CCOc1ccc(S(=O)(=O)N2CCN(c3cccc(C(F)(F)F)c3)CC2)cc1OCC	nt	nt	-9.3%	-3.7%	nt	nt
CCCN(CCC)C(=O)Cn1c(=O)n(Cc2ccc(C(=O)NCCc3ccc(Cl)cc3)cc2)c(=O)c2ccccc21	nt	nt	3.0%	?	nt	nt
CCc1ccccc1N1CC(c2nc3ccccc3n2CCC2CCCCC2)CC1=O (stereo not drawn)	nt	nt	-14.2%	-12.9%	nt	nt
CCOC(=O)c1cnc2ccc(OCC)cc2c1N1CCN(c2ccccc2OC)CC1	-7.0%	14.6µM*	27.5%	-0.6%	-17.1%	-2.9%
CCc1ccc(NC(=O)C(=O)c2ccccc2NC(C)=O)cc1	2.82µM*	?	nt	?	?	1.58µM*
CCC(=O)Nc1cccc(-c2nc3ccccc3o2)c1	23.8%	-21.0%	13.6%	?	11.4%	10.4%
Cc1cc(C)nc(Nc2ccc(N3CCCC3)cc2)n1	25.8%	-10.8%	12.9%	19µM*	?	20.1%
CCOc1ccc(C2CC(=O)Nc3c2c(=O)[nH]c2ncnn32)cc1 (stereo not drawn)	nt	nt	-2.8%	-7.5%	nt	nt
COc1ccccc1-c1nnc(NC(C)=O)s1	?	?	25.1µM*	6.75µM*	?	?
CN(C)c1ccc(NC(=O)c2ccc(COc3cccc(Cl)c3)o2)cc1	28.6%	?	-4.5%	9.53µM*	?	19.9%
COc1ccccc1N1CCN(CCCNC(=O)C2CCCN(c3ncnc4c3nc3n4CCCCC3)C2)CC1 (stereo not drawn)	1.2%	11.6µM*	nt	0.6%	-12.4%	0.5%
CCc1nnc(NC(=O)CSc2nc3c(cc2C#N)CCCC3)s1	0.501µM*	?	5.62µM*	0.849µM*	?	0.891µM*
O=C(O)/C=C\C(=O)Nc1ccccc1C#Cc1ccccc1	-2.6%	?	-8.3%	?	0.8%	-4.7%
CCOC(=O)CN1C(=O)N[C@@H](c2cccc(C(F)(F)F)c2)[C@H](C(=O)OC)[C@H]1C	nt	nt	-0.1%[9.22 µM]	nt	nt	nt
COc1ccc(NC(=O)c2noc3c2CCCCC3)cc1	?	?	7.94µM*	12µM*	?	1.41µM*
C=CCn1cc(/C=N/Nc2nc3ccccc3[nH]2)c2ccccc21	-6.0%	?	29.9%	5.36µM*	10.2%	1.5%
Cc1ccc(-c2cc(C(=O)NCC3CCCO3)no2)cc1 (stereo not drawn)	2.82µM*	?	10µM*	-16.6%[2.3 µM]	?	2.51µM*
COC(=O)c1ccc(NC(=O)CNc2ccccc2)cc1	?	?	nt	23.9µM*	?	27.0%
O=C(NC1CCN(Cc2ccc(Cl)cc2Cl)CC1)c1ccccc1	-16.0%	13µM*	nt	0.5%	-7.7%	-5.3%
Cc1[nH]n(-c2ccccc2)c(=O)c1/C=N/NC(=O)c1cccc(F)c1	-38.9%	?	nt	9.53µM*	?	-32.3%
COc1ccc(C2=NOC(C(=O)N3CCCc4ccccc43)C2)cc1 (stereo not drawn)	7.8%	13.6%	-0.1%	13.5µM*	-1.2%	3.6%
